Potency data for two molecules are collected here from PubChem BioAssay AID2566 (National Center for Advancing Translational Sciences (NCATS), 2010).

Inconclusive results are not listed. Active and inactive are the calls of the source.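 How the source made its calls: active means compound that pushes labeled neuropeptide S off its receptor in a binding test; inconclusive means all other tested compounds; inactive means none, nothing was called inactive.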

The target of this assay is Neuropeptide S receptor (Homo sapiens) (UniProt Q6W5P4). In words: Confirmation Concentration-Response Assay for Antagonists of the Neuropeptide S Receptor: Radioligand Displacement, SAR for Probe. The note with it: CHO-hNPSR, [125I]Y10-NPS displacement, 1.5 h. From the text:
NIH Chemical Genomics Center [NCGC] NIH Molecular Libraries Probe Production centers Network [MLPCN] MLPCN Grant: X01-DA026210-01 Assay Submitter (PI): Heilig, Markus Alexander NCGC Assay Overview: Neuropeptide S receptor (NPSR), previously known as GPR154, is a recently de-orphanized G protein coupled receptor. Its endogenous ligand is the 20 amino acids peptide Neuropeptide S (NPS). […] NPS and its receptor are found in various tissues. Specifically they are highly expressed in brain areas that have been implicated in modulation of arousal, stress and anxiety. Central administration of NPS in mice produces an unusual profile of activity by inducing wakefulness and arousal, while at the same time suppressing anxiety. Therefore, NPSR may represent a novel drug target for the treatment of sleep and anxiety disorders. As one method of confirming the specific activity of compounds active in the primary screen (AID 1461), we developed an assay to measure the displacement of radio-labeled native ligand, NPS, from its receptor in vitro.
The assay was carried out as described (Xu et al. (2004) Neuron, 43: 487-497) with minor modification. Y10-NPS labeled with 125I was bought from NEN Perkin Elmer (Boston, MA). […] Nonspecific binding was determined in the presence of 1 uM unlabeled human NPS. […] Bound radioactivity was counted in a liquid scintillation counter.
On the technique in general: In a radioligand displacement assay an active substance lowers the binding of a labelled ligand.

Neuropeptide S receptor (Homo sapiens), sequence (Q6W5P4 whole entry, looked up): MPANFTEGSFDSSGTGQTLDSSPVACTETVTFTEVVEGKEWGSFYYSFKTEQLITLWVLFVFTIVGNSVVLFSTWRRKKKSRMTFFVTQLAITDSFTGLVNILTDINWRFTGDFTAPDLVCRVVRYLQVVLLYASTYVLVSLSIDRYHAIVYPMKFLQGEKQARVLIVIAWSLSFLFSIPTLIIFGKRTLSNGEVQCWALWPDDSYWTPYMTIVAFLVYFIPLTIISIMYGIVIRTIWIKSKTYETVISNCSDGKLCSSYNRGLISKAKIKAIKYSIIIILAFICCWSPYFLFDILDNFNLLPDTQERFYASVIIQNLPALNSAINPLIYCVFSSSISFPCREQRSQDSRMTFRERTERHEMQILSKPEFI

For `Cc1c(P(=S)(c2ccccc2)c2ccccc2)[n+]2ccccc2n1C`, the Potency was 84.3 nM (active).

Regarding `Cc1c(P(=S)(c2ccccc2)c2ccccc2)[n+]2ccccc2n1C/C=C/c1ccccc1`, the Potency is 1 nM (active).
